High-throughput results deposited in PubChem BioAssay by National Center for Advancing Translational Sciences (NCATS).
This is a sample that favours compounds with a hit; in the whole collection about 7.3% have one here.
Vaccinia mCherry: vaccinia inhibition (mCherry reporter) | Vaccinia virus mCherry reporter infection, fluorescence | Potency, µM (highest dose often 36.5 µM), hits mostly inhibitors | 310,000 tested, 0.63% active | AID 720579; calls by dose curve; tested in A549 cells; also: nearly all actives have a fitted effect of over 35% in size
HCV inh: HCV inhibition; Huh7.5.1 HCVcc-Cre infection, luciferase reporter, 44 h; Potency, µM (highest dose often 41.8 µM), actives largely listed as inhibitors; 340,000 tested, 3.4% active; active = well fitted inhibition curve with a large enough effect; inconclusive = small, poorly fitted or top-dose-only effect, or another doubt; inactive = no such curve, though single readings can be large or run the other way
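A cell-based infection assay in which seeded cells (1,000 per well) receive test compound after 4 h, are inoculated with HCVcc-Cre at approximately 0.5 moi, and are incubated 44 h before luminescence detection.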
Vaccinia Venus: inhibitors of vaccinia virus (Venus reporter); Vaccinia virus Venus reporter expression, fluorescence; Potency, µM (series often up to 36.5 µM), actives largely listed as inhibitors; 330,000 tested, 0.46% active; calls by dose curve; tested in A549 cells; also: nearly all actives have a fitted effect of over 30% in size
FMDV inh: foot and mouth disease virus antiviral activity; FMDV antiviral cell-based qHTS; 410,000 tested, 1.2% active; Potency, µM (series often up to 57.9 µM), actives largely listed as inhibitors; calls by dose curve; tested in HEK293T cells; also: read-out not given here; nearly all actives have a fitted effect of over 45% in size
HCMV antiviral: blocks human cytomegalovirus replication; HFF cells, HCMV-luciferase reporter, 72 h; hits give low values; activity change, negative = inhibition, % at 57.5 µM; 410,000 tested, 4.5% active; AID 1259415; in the data active = activity change below about -60%; inconclusive = no clear call, values can overlap the other calls; inactive = above about -39%
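Two-dose cell screen: HFF monolayers treated with compounds and infected with luciferase-expressing HCMV at 1 PFU/cell, 72 h at 37C, then lysed for luciferase measurement.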
Large screens that a line does not name were inactive.

COc1cc2nc(N3CCCN(C)CC3)nc(Nc3ccncc3)c2cc1OC	Vaccinia Venus inconclusive (no result: HCV inh, FMDV inh, HCMV antiviral)
Nc1c[n+](N2CCOCC2)no1	none (no result: Vaccinia mCherry, HCV inh, Vaccinia Venus, HCMV antiviral)
COc1ccc(OC)c(NC(=O)NCCc2c[nH]c3ccccc23)c1	HCV inh inconclusive, HCMV antiviral -86.9 (no result: Vaccinia mCherry, Vaccinia Venus)
COc1ccc(CNC(=O)COC(=O)C2CCC(C(C)(C)C)CC2)cc1 (stereo unspecified)	FMDV inh inconclusive, HCMV antiviral -77
OCCC1CN(Cc2ccsc2)CCN1C1CCCC1 (stereo unspecified)	none
Cc1cc(C)cc(NC(=O)c2cc(S(=O)(=O)NCCC3=CCCCC3)ccc2F)c1	none (no result: HCV inh)
Cc1ccc(NC(=O)CCc2nnc3n(CC(C)C)c(=O)c4ccccc4n23)cc1C	none (no result: HCV inh)
CCC(=O)N1CCc2cc(S(=O)(=O)N3CCc4ccccc4C3)ccc21	HCMV antiviral inconclusive
O=C(COC(=O)CSc1ccc(Cl)cc1)NCCc1ccccc1	none
O=C(CCC(=O)c1ccccc1)NCCc1c[nH]c2ccccc12	none
COc1ccc(/C=N/Nc2ccc(C(=O)O)cc2)cc1Br	FMDV inh 22.4µM
CC(C(=O)Nc1sc2c(c1C(=O)NCC1CCCO1)CCC2)N1C(=O)c2ccccc2C1=O (stereo unspecified)	HCMV antiviral -100
Cc1ccc(C2=NC(C)(C)N=C2SCC(=O)Nc2ccc(Cl)cc2)cc1	Vaccinia mCherry inconclusive, HCV inh inconclusive, Vaccinia Venus inconclusive, FMDV inh 31.6µM
O=S(=O)(c1ccc(-c2csc(-c3cccnc3)n2)cc1)N1CCCCC1	HCV inh inconclusive, FMDV inh inconclusive, HCMV antiviral -62 (no result: Vaccinia mCherry, Vaccinia Venus)
COc1cccc(/C=C2/SC(=S)N(CCCC(=O)Nc3ccc(O)cc3)C2=O)c1	HCV inh inconclusive, HCMV antiviral -99.4 (no result: Vaccinia mCherry, Vaccinia Venus)
O=[N+]([O-])c1cc2c(cc1/C=N/n1c(-c3ccccn3)n[nH]c1=S)OCO2	none
CC(=O)c1ccc(F)c(-c2cc(C)cc3c2OC(CNC(=O)C(C)n2nc(C)cc2C)C3)c1 (stereo unspecified)	none (no result: HCV inh, HCMV antiviral)
FC(F)(F)c1ccccc1NC1=NCCCS1	HCMV antiviral -63
O=C(CCl)N1c2ccccc2OCC1c1ccccc1 (stereo unspecified)	FMDV inh 17.8µM, HCMV antiviral -62.2
CC(=O)c1c2c(cc3ccc(Cl)cc13)CCC2	none (no result: Vaccinia mCherry, HCV inh, Vaccinia Venus, FMDV inh)
C(=C\c1nccc2ccccc12)/c1ccc(N2CCOCC2)cc1	none (no result: HCV inh, FMDV inh, HCMV antiviral)
CN(C)CCCN(C(=O)c1ccc(S(=O)(=O)N2CCc3ccccc3C2)cc1)c1nc2ccc(F)cc2s1	Vaccinia mCherry 13µM, HCV inh inconclusive, Vaccinia Venus 16µM
CCc1nnc(NC(=O)c2ccc(Cl)c(S(=O)(=O)N3CCc4ccccc4C3)c2)s1	HCV inh inconclusive, FMDV inh 25.1µM, HCMV antiviral inconclusive
COc1ccc(C(=O)Nc2ccc(-c3nc4ncccc4o3)cc2C)cc1Br	Vaccinia mCherry inconclusive, Vaccinia Venus inconclusive (no result: HCV inh)
Clc1ccc(-c2noc3ncnc(NCCc4ccccc4)c23)cc1	HCMV antiviral inconclusive (no result: HCV inh)
CC1(Cc2ccc3ccccc3n2)C(=O)Nc2ccc(OC(F)(F)F)cc21 (stereo unspecified)	HCMV antiviral -98.3 (no result: HCV inh)
Nc1nc(-c2ccccn2)nc(N)c1Cc1c(F)cccc1Cl	Vaccinia mCherry inconclusive, HCV inh 5.01µM, HCMV antiviral -96.3
COc1cc(C(=O)N2CCN(c3ccc(Nc4ccccc4)nn3)CC2)cc(OC)c1OC	none (no result: HCV inh)
CC1(C)N=C(SCC(=O)Nc2ccccc2)C(c2ccc(Cl)cc2)=N1	Vaccinia mCherry inconclusive, HCV inh inconclusive, FMDV inh 17.8µM, HCMV antiviral -65.6
COc1cc(/C=N/NC(=O)c2nnn(-c3nonc3N)c2C(C)C)ccc1OCc1ccccc1	HCV inh 14µM, FMDV inh inconclusive (no result: Vaccinia mCherry, Vaccinia Venus)
CCCCSCCCNC(=O)C1CCN(Cc2nc(-c3ccc(CC)cc3)oc2C)CC1	none (no result: HCV inh)
Cc1ccc(Cl)cc1-n1ncc2c(NC3CCCCC3)ncnc21	FMDV inh inconclusive, HCMV antiviral -78.2 (no result: HCV inh)
COc1cccc(C2C(C(=O)c3cc4cccc(OC)c4o3)=C(O)C(=O)N2c2cc(C)on2)c1OC (stereo unspecified)	FMDV inh inconclusive (no result: Vaccinia mCherry)
O=C1NC(=Nc2ccccc2)S/C1=C\c1ccccc1	HCMV antiviral -86 (no result: Vaccinia mCherry, Vaccinia Venus)
COCCn1c(=NC(=O)c2ccc(S(=O)(=O)N3CCc4ccccc4C3)cc2)sc2cc(OC)ccc21	HCV inh 13µM
Cc1cc(C)c2sc(NNC(=O)c3ccc(S(=O)(=O)N4CCc5ccccc5C4)cc3)nc2c1	Vaccinia mCherry 4.5µM, HCV inh 2.8µM, Vaccinia Venus 7.9µM, FMDV inh inconclusive, HCMV antiviral -106
COC(=O)c1cc(OC)nc2ccc(Br)cc12	HCV inh 11µM (no result: Vaccinia mCherry, Vaccinia Venus)
CC1CN(S(=O)(=O)c2cc(C(=O)NCc3ccncc3)ccc2Cl)CC(C)O1 (stereo unspecified)	none (no result: Vaccinia mCherry, Vaccinia Venus)
Cc1nc2ccc(NC(=O)c3nn(CC(C)C)c(=O)c4ccccc34)cc2s1	Vaccinia mCherry inconclusive, HCMV antiviral -62
CC(=O)N1CCN(C(=O)c2sc3ncnc(NCC4CCCO4)c3c2C)CC1 (stereo unspecified)	none (no result: HCV inh, HCMV antiviral)
Cc1cc(C)cc(NC(=O)Nc2ccc3c(c2)N(C)C(=O)CS3)c1	FMDV inh inconclusive
O=C(NCCCN1CCOCC1)c1cc2ccccc2cc1O	none
CCCCCCN(C(=O)CCCCCN1C(=O)NC(c2ccc(C3CCCCC3)cc2)C(C(=O)OCc2ccccc2)=C1C)C(C(=O)NCCCC)c1ccc(OCC(=O)OC)c(C(=O)OC)c1 (stereo unspecified)	none (no result: Vaccinia mCherry, HCV inh, Vaccinia Venus, FMDV inh)
COc1cccc(CNC(=O)CCc2c(C)nn(-c3ccc(N4CCOCC4)nn3)c2C)c1	none (no result: HCV inh)
Cc1cccc(OC(C)C(=O)Nc2ncn[nH]2)c1 (stereo unspecified)	none (no result: HCV inh)
O=C1C(=O)c2ccccc2C(O)=C1CC=C(Cl)Cl	Vaccinia mCherry inconclusive, FMDV inh inconclusive, HCMV antiviral -94.8
Clc1ccccc1-c1nnc2sc(-c3ccncc3)nn12	none
CC(C)(C)C(=O)COc1ccccc1[N+](=O)[O-]	HCMV antiviral inconclusive
NC(COCc1ccccc1)c1csc(Nc2nncc3ccccc23)n1 (stereo unspecified)	none (no result: HCV inh)
CCc1ccc2oc(-c3ccc(C)c(NC(=O)c4ccc(C#N)cc4F)c3)nc2c1	none (no result: HCV inh)
COc1ccc(CC(=O)Nc2cccc(SC)c2)cc1OC	HCV inh 4µM, FMDV inh inconclusive, HCMV antiviral -66
C=CCOc1ccc(CN(C)C(=O)CNC(=O)c2ccc(-c3ccccc3)cc2)cc1	HCV inh 11µM, FMDV inh 13µM, HCMV antiviral -81
Cc1nc2cnc(N3CCN(C)CC3)nc2n(C)c1=O	none (no result: Vaccinia mCherry, HCV inh, Vaccinia Venus, HCMV antiviral)
O=C(CCCCCNc1nc(=S)[nH]c2ccccc12)NCCc1c[nH]c2ccccc12	HCV inh 20µM, FMDV inh inconclusive
Cc1cccc(C(=O)N2CCc3cc(CNC(=O)c4ccc(Br)o4)ccc32)c1	HCMV antiviral -67 (no result: HCV inh)
CO/N=C1\CN(c2nc3c(cc2F)c(=O)c(C(=O)O)cn3C2CC2)CC1CN (stereo unspecified)	none (no result: HCV inh, HCMV antiviral)
Cc1ccc(C)c(S(=O)(=O)N2CCCOC2CNC(=O)C(=O)NCCC2=CCCCC2)c1 (stereo unspecified)	FMDV inh inconclusive, HCMV antiviral -67
